Only some compounds are listed: those with a hit (about 11% of all), similar ones and a draw of the others.
PLK1 PBD inh: qHTS for Inhibitors of PLK1-PDB (polo-like kinase 1 - polo-box domain): Primary Screen; Potency, µM, hits mostly inhibitors; Plk1 PBD binding of FITC phosphopeptide, fluorescence polarization; 2.8% of 360,000 active; Serine/threonine-protein kinase PLK1 (Homo sapiens), P53350; further: series mostly up to about 57 µM; nearly all actives have a fitted effect of over 65% in size
HP1b chromo inh: HTS for Inhibitors of HP1-beta Chromodomain Interactions with Methylated Histone Tails. Chromobox protein homolog 1 (Homo sapiens), P83916. AlphaScreen HP1-beta / biotin-H3K9me3 peptide binding. Potency, µM (titrated, usually from 114 µM), hits mostly inhibitors. 0.56% of 390,000 active; further: nearly all actives have a fitted effect of over 70% in size
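AlphaScreen: HP1-beta (50 nM) preformed 30 min with biotin-H3(1-18)K9me3 peptide (50 nM) in PBS pH 7.4, 0.01% Tween-20. Compound added for 30 min at RT, then streptavidin donor/nickel chelate acceptor beads (10 ug/mL) for 30 min.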
G9a inh: qHTS Assay for Inhibitors of Histone Lysine Methyltransferase G9a; Histone-lysine N-methyltransferase EHMT2 (Homo sapiens), Q96KQ7; G9a H3K9 monomethylation, AlphaScreen, 2 h; Potency, µM (doses to about 102 µM), hits mostly inhibitors; 8.8% of 350,000 active; further: nearly all actives have a fitted effect of over 75% in size
Target sequence (Q96KQ7 913-1193 limits assumed): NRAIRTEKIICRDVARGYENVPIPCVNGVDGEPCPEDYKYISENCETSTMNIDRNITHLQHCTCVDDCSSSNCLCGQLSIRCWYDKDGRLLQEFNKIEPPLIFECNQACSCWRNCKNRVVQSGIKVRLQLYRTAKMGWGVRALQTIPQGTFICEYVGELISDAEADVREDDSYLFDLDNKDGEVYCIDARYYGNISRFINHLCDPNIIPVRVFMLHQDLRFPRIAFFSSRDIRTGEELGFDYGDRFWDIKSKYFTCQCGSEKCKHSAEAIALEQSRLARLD
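Signal arises when biotinylated H3K9 peptide, once monomethylated, bridges streptavidin donor and antibody-captured acceptor beads. Enzyme at 20 nM was preincubated 15 min with test compounds; peptide 500 nM and SAM 20 uM then reacted for 2 h.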
JMJD2A Tudor inh: qHTS Assay for Inhibitors of JMJD2A-Tudor Domain | 4.4% of 390,000 active | Potency, µM (series often up to 114 µM), usual class: inhibitors | AID 504339, 2011 | AlphaScreen JMJD2A-Tudor / H3K4me3 peptide binding; further: nearly all actives have a fitted effect of over 50% in size
VDR inhibitor: Inhibitors of the vitamin D receptor (VDR): qHTS; Vitamin D3 receptor (Homo sapiens), P11473; VDR-SRC2-3 peptide fluorescence polarization, 2 h; Potency, µM, actives largely listed as inhibitors; 0.93% of 400,000 active; AID 504847, 2011
Target sequence (P11473 whole entry, looked up): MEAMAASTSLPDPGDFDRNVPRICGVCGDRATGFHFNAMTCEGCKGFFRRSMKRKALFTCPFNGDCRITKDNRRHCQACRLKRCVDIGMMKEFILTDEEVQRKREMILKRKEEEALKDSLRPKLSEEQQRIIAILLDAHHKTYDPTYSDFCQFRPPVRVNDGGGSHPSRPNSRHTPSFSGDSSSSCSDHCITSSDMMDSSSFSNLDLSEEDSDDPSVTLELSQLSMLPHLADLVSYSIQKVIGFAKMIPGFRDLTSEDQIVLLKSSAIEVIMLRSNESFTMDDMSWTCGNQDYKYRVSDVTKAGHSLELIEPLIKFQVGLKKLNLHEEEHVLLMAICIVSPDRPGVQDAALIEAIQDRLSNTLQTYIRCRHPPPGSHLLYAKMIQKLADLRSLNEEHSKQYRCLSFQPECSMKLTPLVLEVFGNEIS
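Fluorescence polarization assay of small-molecule disruption of VDR binding to coregulator peptide SRC2-3. Compounds and controls pin-transferred, then read after 2 h incubation at ambient room temperature.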
BAZ2B block: qHTS Assay for Inhibitors of BAZ2B. Potency, µM (titrated, usually from 114 µM), hits mostly inhibitors. AID 504333, 2011. 4.4% of 360,000 active. AlphaScreen BAZ2B-H3K14Ac peptide displacement. Bromodomain adjacent to zinc finger domain protein 2B (Homo sapiens), Q9UIF8; further: nearly all actives have a fitted effect of over 60% in size
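AlphaScreen luminescence quantifies BAZ2B engagement of H3K14Ac peptide; the protein and biotinylated peptide are both at 50 nM final, buffer PBS pH 7.4 with 0.01% Tween-20, all steps at room temperature.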
Of the large screens only hits and unclear results are named; the others gave an inactive call. The call rests on the fitted dose curve; in most records, active means well fitted curve in the direction sought with a large enough effect; inconclusive means small, poorly fitted or top-dose-only effect, or another doubt; inactive means no such curve, though single readings can be large; an effect the other way counts as inactive or inconclusive.

O=C(Cc1c(Sc2ccccc2)c2ccccc2n1Cc1ccccc1)NCCO	none
CC(C)CC(=O)NC(=S)Nc1cccc2nsnc12	G9a inh 35µM
O=C(NNS(=O)(=O)c1ccccc1)C1CCN(S(=O)(=O)c2ccccc2)CC1	PLK1 PBD inh inconclusive, G9a inh 22.4µM
Cc1ccc(NC(=O)C2CCN(c3ncnc4sc(C)c(C)c34)CC2)cc1S(=O)(=O)N(C)C	G9a inh 14.1µM
O=C(CNC(=O)c1ccccc1)OCC(=O)c1ccccc1	none (no result: PLK1 PBD inh, G9a inh, BAZ2B block)
CC(CC(=O)Nc1cccc(F)c1)S(=O)(=O)c1ccc2c(c1)NC(=O)CO2 (stereo not given)	none
CCCn1c(N)c(N(CCOC)C(=O)c2ccc(N(C)S(=O)(=O)c3ccc(C)cc3)cc2)c(=O)[nH]c1=O	G9a inh 1µM, BAZ2B block inconclusive
O=C(NNC(=O)C12CC3CC(CC(C3)C1)C2)c1ccncc1	G9a inh 39.8µM
Cc1cccc(-c2nnc(SCC#N)n2-c2cccc(Cl)c2)c1	G9a inh inconclusive
CCc1nc2c(OCCOc3ccc(F)cc3)cccn2c1N(C)C(=O)c1ccco1	none (no result: HP1b chromo inh, G9a inh, JMJD2A Tudor inh, VDR inhibitor, BAZ2B block)
CN(c1ccccc1)S(=O)(=O)c1ccc(C(=O)Nc2nnc(C3CC3)o2)cc1	BAZ2B block inconclusive
CCC1(C)Cc2ccccc2/C(=C/C(=O)N2CCCCC2)N1 (stereo not given)	G9a inh 40µM, JMJD2A Tudor inh inconclusive, BAZ2B block inconclusive
CCOc1ccc2nc(Cl)sc2c1	G9a inh 35.5µM
CCc1cccc(NC(=O)CSc2nnc(Cc3ccc(OC)cc3)c(=O)[nH]2)c1	G9a inh 50µM
CC(C)NC(=O)C1(C)CCN1C/C=C/c1ccccc1 (stereo not given)	none (no result: HP1b chromo inh, G9a inh, JMJD2A Tudor inh, VDR inhibitor, BAZ2B block)
c1ccc(-c2ccccc2OCCN2CCOCC2)cc1	HP1b chromo inh 20µM, G9a inh 10µM, JMJD2A Tudor inh 14µM, BAZ2B block 79µM
CCOC(=O)Cc1csc(NC(=O)Cc2ccc(Cl)cc2)n1	none
Cc1no[n+]([O-])c1COc1cccc(/C=N/Nc2nncn2N)c1	VDR inhibitor inconclusive (no result: G9a inh)
Cc1cc(-n2cnnn2)cc(C)c1S(=O)(=O)N(C)c1ccccc1	none
COc1ccc(C(=O)NCC(c2ccc(N(C)C)cc2)N2CCCC2)cc1 (stereo not given)	G9a inh inconclusive, JMJD2A Tudor inh inconclusive (no result: PLK1 PBD inh)
CCOC(=O)[C@]12CCC=C1N(Cc1ccc(Cl)cc1Cl)C(=O)[C@H](CC(=O)N1CCN(C(=O)c3ccco3)CC1)C2	none (no result: HP1b chromo inh, G9a inh, JMJD2A Tudor inh, VDR inhibitor, BAZ2B block)
COc1cccc(Cc2nc3ccccc3nc2SCC(=O)N2CCc3ccccc32)c1	BAZ2B block inconclusive (no result: PLK1 PBD inh)
COc1ccc(-c2cc(C)no2)cc1S(=O)(=O)NCCc1ccco1	PLK1 PBD inh inconclusive, JMJD2A Tudor inh 79µM, BAZ2B block inconclusive
COC(=O)c1ccccc1NC(=O)c1cc2ccccn2n1	none (no result: PLK1 PBD inh)
O=C(CN1CCN(S(=O)(=O)c2ccc(Br)cc2)CC1)Nc1ccc2c(c1)OCCO2	none
COc1ccc(N2C(=O)CC(NCCNc3ccc([N+](=O)[O-])cn3)C2=O)cc1 (stereo not given)	G9a inh 6.3µM
Cc1cc(CNC(=O)CC2C(=O)NCCN2Cc2ccccc2C(F)(F)F)nn1C (stereo not given)	G9a inh inconclusive
Cc1oc(C)c2c(=O)ccc3c(c12)OC(N)=C(C#N)C3c1ccc(F)cc1 (stereo not given)	PLK1 PBD inh inconclusive, HP1b chromo inh inconclusive, G9a inh inconclusive, BAZ2B block 56.2µM
CCNc1ncc2nc(-c3ccccc3)c(=O)n(C[C@H]3CCCO3)c2n1	none (no result: PLK1 PBD inh, HP1b chromo inh, JMJD2A Tudor inh, BAZ2B block)
Cc1ccc(S(=O)(=O)/N=C2\C=C(Nc3ccc(O)cc3)C(=O)c3ccccc32)cc1	HP1b chromo inh 13µM, JMJD2A Tudor inh 5.6µM (no result: G9a inh, BAZ2B block)
COc1cc(/C=C2\SC(=S)N(Nc3ncc(C(F)(F)F)cc3Cl)C2=O)ccc1O	HP1b chromo inh inconclusive, G9a inh 40µM, JMJD2A Tudor inh inconclusive, VDR inhibitor inconclusive, BAZ2B block 35µM
Cn1c(-c2cnn(-c3ccccc3)c2N)n[nH]c1=S	G9a inh 28µM, JMJD2A Tudor inh inconclusive
Cn1cccc1Cc1nnc(SCC(=O)Nc2nccs2)n1CCc1ccccc1	G9a inh 50µM, JMJD2A Tudor inh inconclusive, BAZ2B block inconclusive
CC(=O)Nc1ccc(S(=O)(=O)N2CCC(N3CCCC3)CC2)cc1	HP1b chromo inh inconclusive, G9a inh 50µM, JMJD2A Tudor inh 3.5µM, BAZ2B block inconclusive
COCCN(CC(=O)Nc1cccc(S(=O)(=O)N2CCCC2)c1)Cc1nc2ccccc2c(=O)[nH]1	G9a inh 50µM
O=C(CCc1ccccc1)NN1C(=O)C2C3C=CC(O3)C2C1=O (stereo not given)	G9a inh 10µM
CC(C)c1nc2ccc(C(=O)NC(C)c3ccccc3)cc2o1 (stereo not given)	none (no result: PLK1 PBD inh)
O=C(CN1C2=NCCCN2c2ccccc21)c1cccc(Br)c1	PLK1 PBD inh 24µM, HP1b chromo inh inconclusive, G9a inh inconclusive, JMJD2A Tudor inh inconclusive, VDR inhibitor inconclusive
CC1Cc2ccccc2N1C(=O)c1cccnc1 (stereo not given)	G9a inh 50.1µM
CC(c1ccccc1)n1c(Cn2ncc3ccccc3c2=O)n[nH]c1=S (stereo not given)	G9a inh 3.5µM, JMJD2A Tudor inh 32µM
CCCNc1nc(C)c(C(C)=O)cc1C#N	BAZ2B block 50µM
Fc1ccc(-n2c(-c3ccc4ccccc4n3)n[nH]c2=S)cc1Cl	G9a inh inconclusive
O=C(N/N=C/C=C\c1ccccc1[N+](=O)[O-])c1ccco1	G9a inh inconclusive
CCOCC(=O)Nc1ccc([N+](=O)[O-])cc1Cl	none
CCNC(=S)N(CCc1c(C)[nH]c2ccccc12)Cc1cc(OC)c(OC)c(OC)c1	G9a inh 89µM, JMJD2A Tudor inh inconclusive, BAZ2B block 50µM
COc1ccc(C2CC(c3ccccc3)Oc3cc(OC)c(OC)c(OC)c32)cc1 (stereo not given)	none (no result: PLK1 PBD inh, G9a inh, BAZ2B block)
CCn1c(C)nc2cc(S(N)(=O)=O)ccc21	PLK1 PBD inh inconclusive, JMJD2A Tudor inh 14µM, VDR inhibitor inconclusive (no result: G9a inh)
Cc1ccccc1Nc1c(-c2ccc(N3CCOCC3)cc2)nc2ccccn12	HP1b chromo inh inconclusive, G9a inh 16µM, JMJD2A Tudor inh 28µM, BAZ2B block 18µM (no result: PLK1 PBD inh)
COC(=O)c1cccc(NC(=O)c2nsc3ccccc23)c1	G9a inh 4.5µM (no result: PLK1 PBD inh)
C/C(CCc1ccc2c(c1)OCO2)=N\NC(=O)c1ccccc1	none
COc1ccccc1NC(=O)CN(C)S(=O)(=O)c1ccc2c(c1)c(=O)n(C)c(=O)n2C	none (no result: PLK1 PBD inh)
C/C=C/CSc1nc2c(c(=O)[nH]c(=O)n2C)n1Cc1ccc(C)cc1	PLK1 PBD inh inconclusive, G9a inh 4.5µM, VDR inhibitor inconclusive
O=C1C=C(Nc2cccc3cccnc23)c2ccccc2C1=O	HP1b chromo inh inconclusive, G9a inh 35µM, JMJD2A Tudor inh 56µM, VDR inhibitor inconclusive, BAZ2B block 56µM

High-throughput results deposited in PubChem by National Center for Advancing Translational Sciences (NCATS).
